What all share (experiment): DAPPL (digital affinity profiling via proximity ligation, sequencing); 10 mM Tris-HCl pH 7.5, 50 mM NaCl, 1 mM DTT, 4% glycerol, room temperature, 30 min; GST-TFs on glutathione beads, 16-mer random dsDNA library, 0.1% formaldehyde crosslink after washing; high values mean tight binding
The target of one assay is T1, FEV (Homo sapiens, UniProt Q99581 1-238).
T1 sequence: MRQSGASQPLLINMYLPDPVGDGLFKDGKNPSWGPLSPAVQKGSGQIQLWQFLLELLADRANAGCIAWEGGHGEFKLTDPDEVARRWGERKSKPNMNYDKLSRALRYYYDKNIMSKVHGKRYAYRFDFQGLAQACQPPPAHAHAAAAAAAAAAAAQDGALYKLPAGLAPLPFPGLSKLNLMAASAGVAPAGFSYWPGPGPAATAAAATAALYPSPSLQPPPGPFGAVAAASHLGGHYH
The note with it: protein: recombinant; tags: N-terminal GST; dsDNA, one strand shown. Summed up:
(§1)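 Human transcription factors were made in yeast as GST fusions, captured on glutathione beads and barcoded with DNA. With a tag-only sample included, the pool was incubated with 200 nmole of a random double-stranded 16-mer DNA library in Tris/NaCl/DTT/glycerol buffer at room temperature for 30 min, then crosslinked with 0.1% formaldehyde after washing, ligated by proximity, amplified and sequenced. For binding signal, each hexamer's read frequency for a factor is divided by its frequency for the tag-only sample.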

The next assay has as its target ETV5 (Homo sapiens, UniProt P41161 1-510). Particulars: protein: recombinant; tags: N-terminal GST; dsDNA, one strand shown. The method, boiled down: as §1
A further assay has as its target HSF1 (Homo sapiens, UniProt Q00613 1-529). Particulars: protein: recombinant; tags: N-terminal GST; chain copies: 3; dsDNA, one strand shown. The method, boiled down:
as §1

In the next assay the target is T2, SPIC (Homo sapiens, UniProt Q8N5J4 1-248).
T2 sequence: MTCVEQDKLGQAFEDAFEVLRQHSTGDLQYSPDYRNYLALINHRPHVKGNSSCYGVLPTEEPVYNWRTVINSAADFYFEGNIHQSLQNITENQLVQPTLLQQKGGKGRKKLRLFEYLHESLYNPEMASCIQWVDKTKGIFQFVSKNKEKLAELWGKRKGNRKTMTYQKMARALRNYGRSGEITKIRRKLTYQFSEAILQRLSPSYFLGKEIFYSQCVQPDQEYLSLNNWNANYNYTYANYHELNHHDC
The note with it: protein: recombinant; tags: N-terminal GST; dsDNA, one strand shown. The method, boiled down:
as §1

The target in the next assay is ELF4 (Homo sapiens, UniProt Q99607 1-663). Particulars: protein: recombinant; tags: N-terminal GST; dsDNA, one strand shown. Summed up: as §1
Chain of ELF4 (Q99607 whole entry): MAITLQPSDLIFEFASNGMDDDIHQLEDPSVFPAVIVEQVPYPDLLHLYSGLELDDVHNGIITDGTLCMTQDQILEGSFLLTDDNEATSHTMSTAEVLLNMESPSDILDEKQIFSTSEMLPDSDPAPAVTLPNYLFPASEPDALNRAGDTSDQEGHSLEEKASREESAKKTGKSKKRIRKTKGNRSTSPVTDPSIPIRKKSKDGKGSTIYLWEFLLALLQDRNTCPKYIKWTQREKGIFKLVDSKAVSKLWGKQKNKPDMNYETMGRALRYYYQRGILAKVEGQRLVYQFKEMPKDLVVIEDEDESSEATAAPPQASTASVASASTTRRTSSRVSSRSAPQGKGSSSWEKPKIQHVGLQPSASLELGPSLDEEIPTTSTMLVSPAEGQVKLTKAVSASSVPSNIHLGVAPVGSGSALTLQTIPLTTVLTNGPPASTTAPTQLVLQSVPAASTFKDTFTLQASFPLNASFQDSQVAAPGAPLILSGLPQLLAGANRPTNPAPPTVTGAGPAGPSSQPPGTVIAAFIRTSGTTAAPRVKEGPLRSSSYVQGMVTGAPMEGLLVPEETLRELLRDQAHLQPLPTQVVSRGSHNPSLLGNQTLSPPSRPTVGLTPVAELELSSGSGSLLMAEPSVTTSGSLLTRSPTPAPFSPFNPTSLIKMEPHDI
Another assay has as its target T3, ELK4 (Homo sapiens, UniProt P28324-2 1-405).
T3 sequence: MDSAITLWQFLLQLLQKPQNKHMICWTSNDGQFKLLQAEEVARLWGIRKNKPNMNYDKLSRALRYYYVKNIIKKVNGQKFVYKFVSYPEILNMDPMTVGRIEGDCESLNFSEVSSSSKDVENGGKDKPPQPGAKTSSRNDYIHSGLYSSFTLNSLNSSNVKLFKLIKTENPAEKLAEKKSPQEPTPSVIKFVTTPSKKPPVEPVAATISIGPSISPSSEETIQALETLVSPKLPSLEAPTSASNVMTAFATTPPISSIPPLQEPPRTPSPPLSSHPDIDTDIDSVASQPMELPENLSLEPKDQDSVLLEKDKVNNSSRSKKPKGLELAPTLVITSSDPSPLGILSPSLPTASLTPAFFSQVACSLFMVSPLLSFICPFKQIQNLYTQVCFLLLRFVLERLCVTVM
Particulars: protein: recombinant; tags: N-terminal GST; dsDNA, one strand shown. Summed up: as §1

The target in the next assay is T4, ETV2 (Homo sapiens, UniProt O00321 1-342).
T4 sequence: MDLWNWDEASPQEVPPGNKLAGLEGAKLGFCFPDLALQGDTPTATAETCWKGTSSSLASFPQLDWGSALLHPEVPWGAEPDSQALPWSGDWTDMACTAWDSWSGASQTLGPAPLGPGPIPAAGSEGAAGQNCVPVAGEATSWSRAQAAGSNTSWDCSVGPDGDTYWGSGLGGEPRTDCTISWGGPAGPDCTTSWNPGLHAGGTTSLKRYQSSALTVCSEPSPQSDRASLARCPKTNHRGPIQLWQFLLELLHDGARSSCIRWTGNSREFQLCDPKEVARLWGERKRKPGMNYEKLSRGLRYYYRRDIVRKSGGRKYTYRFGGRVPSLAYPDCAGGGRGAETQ
The note with it: protein: recombinant; tags: N-terminal GST; dsDNA, one strand shown. Summed up: as §1

A further assay addresses T5, ELF3 (Homo sapiens, UniProt P78545 1-371).
T5 sequence: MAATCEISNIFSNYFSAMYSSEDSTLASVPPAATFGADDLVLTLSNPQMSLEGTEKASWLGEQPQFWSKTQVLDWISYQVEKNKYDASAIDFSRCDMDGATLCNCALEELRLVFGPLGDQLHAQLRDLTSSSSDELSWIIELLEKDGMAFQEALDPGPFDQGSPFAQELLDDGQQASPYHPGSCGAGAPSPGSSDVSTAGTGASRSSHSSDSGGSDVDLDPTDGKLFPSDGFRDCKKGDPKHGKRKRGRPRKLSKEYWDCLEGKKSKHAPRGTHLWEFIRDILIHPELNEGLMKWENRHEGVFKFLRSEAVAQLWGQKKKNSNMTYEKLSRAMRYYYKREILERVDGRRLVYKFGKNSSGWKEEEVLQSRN
The note with it: protein: recombinant; tags: N-terminal GST; dsDNA, one strand shown. The method, boiled down: as §1

For the next assay, the target named is CRX (Homo sapiens, UniProt O43186 1-299). The note with it: protein: recombinant; tags: N-terminal GST; dsDNA, one strand shown. The method, boiled down: as §1
Chain of CRX (O43186 whole entry): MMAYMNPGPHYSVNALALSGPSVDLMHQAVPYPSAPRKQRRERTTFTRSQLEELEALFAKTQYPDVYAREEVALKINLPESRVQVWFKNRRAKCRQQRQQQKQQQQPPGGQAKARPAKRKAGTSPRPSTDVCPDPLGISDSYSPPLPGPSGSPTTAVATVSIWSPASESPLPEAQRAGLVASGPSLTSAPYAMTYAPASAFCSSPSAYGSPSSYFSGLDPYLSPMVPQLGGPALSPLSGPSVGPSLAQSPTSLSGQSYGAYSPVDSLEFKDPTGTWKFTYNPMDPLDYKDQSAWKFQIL
The target of the next assay is ETV1 (Homo sapiens, UniProt P50549 1-477). Particulars: protein: recombinant; tags: N-terminal GST; dsDNA, one strand shown. Summed up: as §1
Chain of ETV1 (P50549 whole entry): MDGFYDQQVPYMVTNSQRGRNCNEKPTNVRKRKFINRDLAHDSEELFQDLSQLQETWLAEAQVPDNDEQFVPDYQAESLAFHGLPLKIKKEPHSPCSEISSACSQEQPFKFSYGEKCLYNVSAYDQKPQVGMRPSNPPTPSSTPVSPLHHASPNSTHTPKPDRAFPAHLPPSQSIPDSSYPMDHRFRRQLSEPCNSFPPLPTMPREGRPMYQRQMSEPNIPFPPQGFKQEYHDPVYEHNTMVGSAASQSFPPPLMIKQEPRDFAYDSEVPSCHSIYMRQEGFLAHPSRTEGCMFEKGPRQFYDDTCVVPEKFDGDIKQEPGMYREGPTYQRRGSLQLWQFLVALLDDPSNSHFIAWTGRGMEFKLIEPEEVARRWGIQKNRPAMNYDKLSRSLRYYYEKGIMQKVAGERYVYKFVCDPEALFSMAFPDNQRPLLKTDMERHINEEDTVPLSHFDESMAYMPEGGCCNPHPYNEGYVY
The target of the next assay is T6, ERF (Homo sapiens, UniProt P50548 1-548).
T6 sequence: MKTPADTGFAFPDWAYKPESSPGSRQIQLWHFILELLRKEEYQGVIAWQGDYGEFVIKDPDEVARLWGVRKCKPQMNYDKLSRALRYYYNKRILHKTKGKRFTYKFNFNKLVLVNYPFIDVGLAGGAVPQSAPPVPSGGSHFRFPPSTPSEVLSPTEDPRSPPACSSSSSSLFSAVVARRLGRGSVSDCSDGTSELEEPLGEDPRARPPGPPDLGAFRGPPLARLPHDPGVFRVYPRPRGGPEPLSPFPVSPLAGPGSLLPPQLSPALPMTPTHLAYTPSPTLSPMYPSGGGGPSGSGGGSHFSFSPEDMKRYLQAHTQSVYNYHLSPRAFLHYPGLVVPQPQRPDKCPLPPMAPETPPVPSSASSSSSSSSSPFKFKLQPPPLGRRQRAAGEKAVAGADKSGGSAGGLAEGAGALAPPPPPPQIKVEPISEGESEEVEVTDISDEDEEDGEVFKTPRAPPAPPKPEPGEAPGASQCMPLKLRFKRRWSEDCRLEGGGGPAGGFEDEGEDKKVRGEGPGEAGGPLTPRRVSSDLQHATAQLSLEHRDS
The note with it: protein: recombinant; tags: N-terminal GST; dsDNA, one strand shown. The method, boiled down:
as §1

Another assay concerns the target T7, ETV3L (Homo sapiens, UniProt Q6ZN32 1-361).
T7 sequence: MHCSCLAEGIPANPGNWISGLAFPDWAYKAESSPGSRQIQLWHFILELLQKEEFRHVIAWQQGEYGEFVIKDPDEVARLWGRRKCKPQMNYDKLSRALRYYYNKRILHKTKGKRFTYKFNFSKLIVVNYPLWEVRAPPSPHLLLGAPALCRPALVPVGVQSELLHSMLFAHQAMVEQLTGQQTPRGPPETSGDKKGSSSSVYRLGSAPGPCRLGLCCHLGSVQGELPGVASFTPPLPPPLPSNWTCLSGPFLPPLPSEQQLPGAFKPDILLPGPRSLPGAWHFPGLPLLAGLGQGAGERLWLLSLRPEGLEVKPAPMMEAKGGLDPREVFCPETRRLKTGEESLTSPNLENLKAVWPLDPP
Particulars: protein: recombinant; tags: N-terminal GST; dsDNA, one strand shown. The method, boiled down:
as §1

For the next assay, the target named is T8, ETS2 (Homo sapiens, UniProt P15036 1-469).
T8 sequence: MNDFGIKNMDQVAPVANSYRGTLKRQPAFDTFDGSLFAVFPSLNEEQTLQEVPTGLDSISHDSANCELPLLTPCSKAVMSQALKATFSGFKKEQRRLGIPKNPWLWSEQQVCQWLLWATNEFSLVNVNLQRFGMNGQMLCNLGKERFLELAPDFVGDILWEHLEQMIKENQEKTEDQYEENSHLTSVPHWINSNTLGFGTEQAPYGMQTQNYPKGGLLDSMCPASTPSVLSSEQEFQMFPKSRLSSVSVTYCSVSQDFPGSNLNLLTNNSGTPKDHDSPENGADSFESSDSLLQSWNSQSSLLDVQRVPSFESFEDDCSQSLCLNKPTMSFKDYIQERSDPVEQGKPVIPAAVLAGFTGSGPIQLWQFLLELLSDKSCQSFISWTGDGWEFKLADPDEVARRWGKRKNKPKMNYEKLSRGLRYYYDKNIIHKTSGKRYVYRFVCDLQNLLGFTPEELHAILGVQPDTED
The note with it: protein: recombinant; tags: N-terminal GST; dsDNA, one strand shown. Summed up: as §1

For the next assay, the target named is T9, SPDEF (Homo sapiens, UniProt O95238 1-335).
T9 sequence: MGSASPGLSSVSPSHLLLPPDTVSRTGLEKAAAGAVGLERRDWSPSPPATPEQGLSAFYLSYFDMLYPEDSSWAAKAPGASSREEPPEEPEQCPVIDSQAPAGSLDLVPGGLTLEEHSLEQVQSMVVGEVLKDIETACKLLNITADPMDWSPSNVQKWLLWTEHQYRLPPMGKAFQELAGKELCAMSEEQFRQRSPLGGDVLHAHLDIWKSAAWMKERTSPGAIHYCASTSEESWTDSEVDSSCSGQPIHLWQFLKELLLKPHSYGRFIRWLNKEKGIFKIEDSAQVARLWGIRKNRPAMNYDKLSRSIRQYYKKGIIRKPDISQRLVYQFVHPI
Particulars: protein: recombinant; tags: N-terminal GST; dsDNA, one strand shown. The method, boiled down:
as §1

The target in another assay is T10, ETV7 (Homo sapiens, UniProt Q9Y603 1-341).
T10 sequence: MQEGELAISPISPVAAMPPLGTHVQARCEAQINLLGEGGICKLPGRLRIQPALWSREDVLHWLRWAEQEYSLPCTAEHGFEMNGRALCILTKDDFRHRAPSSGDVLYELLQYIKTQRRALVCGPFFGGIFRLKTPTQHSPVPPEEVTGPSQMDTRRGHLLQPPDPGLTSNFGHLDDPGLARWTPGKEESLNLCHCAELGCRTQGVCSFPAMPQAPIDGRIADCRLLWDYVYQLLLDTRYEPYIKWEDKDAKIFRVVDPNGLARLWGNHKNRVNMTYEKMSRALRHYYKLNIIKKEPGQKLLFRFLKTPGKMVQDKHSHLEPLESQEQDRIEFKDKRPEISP
The note with it: protein: recombinant; tags: N-terminal GST; dsDNA, one strand shown. Summed up:
as §1

The next assay addresses T11, ELF5 (Homo sapiens, UniProt Q9UKW6-2 1-255).
T11 sequence: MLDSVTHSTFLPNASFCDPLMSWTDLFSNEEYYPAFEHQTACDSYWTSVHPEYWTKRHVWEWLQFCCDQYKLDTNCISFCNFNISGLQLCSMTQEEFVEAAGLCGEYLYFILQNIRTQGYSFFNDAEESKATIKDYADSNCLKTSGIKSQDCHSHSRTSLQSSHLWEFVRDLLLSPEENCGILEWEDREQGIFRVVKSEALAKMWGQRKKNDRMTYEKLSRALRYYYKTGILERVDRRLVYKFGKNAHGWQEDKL
Particulars: protein: recombinant; tags: N-terminal GST; dsDNA, one strand shown. The method, boiled down: as §1

The next assay has as its target T12, ETV3 (Homo sapiens, UniProt P41162-2 1-143).
T12 sequence: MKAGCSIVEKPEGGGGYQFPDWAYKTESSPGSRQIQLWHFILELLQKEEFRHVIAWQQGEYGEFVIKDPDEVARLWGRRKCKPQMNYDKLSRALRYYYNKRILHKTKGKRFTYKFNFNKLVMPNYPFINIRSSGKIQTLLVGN
The note with it: protein: recombinant; tags: N-terminal GST; dsDNA, one strand shown. The method, boiled down:
as §1

The target of a further assay is ETV6 (Homo sapiens, UniProt P41212 1-452). The note with it: protein: recombinant; tags: N-terminal GST; dsDNA, one strand shown. Summed up: as §1
Chain of ETV6 (P41212 whole entry): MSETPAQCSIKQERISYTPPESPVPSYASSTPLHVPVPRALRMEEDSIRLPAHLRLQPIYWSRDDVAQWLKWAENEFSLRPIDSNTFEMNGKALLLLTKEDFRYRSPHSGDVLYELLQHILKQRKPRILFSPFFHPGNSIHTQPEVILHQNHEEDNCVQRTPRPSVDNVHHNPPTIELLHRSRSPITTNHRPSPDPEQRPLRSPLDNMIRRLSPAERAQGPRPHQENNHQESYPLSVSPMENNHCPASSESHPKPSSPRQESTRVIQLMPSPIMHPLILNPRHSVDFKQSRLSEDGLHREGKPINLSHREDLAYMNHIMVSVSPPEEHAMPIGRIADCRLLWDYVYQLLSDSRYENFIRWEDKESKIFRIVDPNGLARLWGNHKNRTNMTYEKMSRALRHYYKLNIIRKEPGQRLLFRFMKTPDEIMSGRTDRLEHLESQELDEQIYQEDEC

Chain of ETV5 (P41161 whole entry): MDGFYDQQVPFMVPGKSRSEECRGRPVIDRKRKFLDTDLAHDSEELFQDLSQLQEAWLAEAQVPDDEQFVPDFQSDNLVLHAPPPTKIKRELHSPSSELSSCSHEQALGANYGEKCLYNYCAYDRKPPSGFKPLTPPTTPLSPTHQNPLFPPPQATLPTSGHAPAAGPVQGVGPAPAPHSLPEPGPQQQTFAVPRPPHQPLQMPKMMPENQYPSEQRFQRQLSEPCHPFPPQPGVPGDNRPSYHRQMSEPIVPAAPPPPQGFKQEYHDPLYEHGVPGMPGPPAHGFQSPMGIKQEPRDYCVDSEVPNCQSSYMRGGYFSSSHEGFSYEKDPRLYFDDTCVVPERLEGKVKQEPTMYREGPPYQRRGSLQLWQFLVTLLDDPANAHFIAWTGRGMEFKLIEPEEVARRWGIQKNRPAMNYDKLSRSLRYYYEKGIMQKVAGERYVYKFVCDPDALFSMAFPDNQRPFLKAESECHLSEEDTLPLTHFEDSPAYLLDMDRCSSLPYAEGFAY
Chain of HSF1 (Q00613 whole entry): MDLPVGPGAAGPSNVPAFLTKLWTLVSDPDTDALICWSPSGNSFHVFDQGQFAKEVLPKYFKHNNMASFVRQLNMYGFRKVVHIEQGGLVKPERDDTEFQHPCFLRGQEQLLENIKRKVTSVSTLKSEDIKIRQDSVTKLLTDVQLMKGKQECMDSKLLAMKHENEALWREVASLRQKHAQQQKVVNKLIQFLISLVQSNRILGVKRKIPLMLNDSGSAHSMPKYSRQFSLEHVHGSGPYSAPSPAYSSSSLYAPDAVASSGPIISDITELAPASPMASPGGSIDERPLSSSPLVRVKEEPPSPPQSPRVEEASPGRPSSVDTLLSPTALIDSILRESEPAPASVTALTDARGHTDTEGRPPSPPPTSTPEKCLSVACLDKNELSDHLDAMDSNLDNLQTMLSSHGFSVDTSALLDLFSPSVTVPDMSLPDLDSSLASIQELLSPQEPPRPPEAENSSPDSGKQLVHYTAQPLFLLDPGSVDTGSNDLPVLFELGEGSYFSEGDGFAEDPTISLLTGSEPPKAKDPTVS

Take CGTATT: the binding signal in the assay with FEV was 1.07 fold enrichment (6-mer frequency, TF over GST control); with ETV5, 1.2 fold enrichment (6-mer frequency, TF over GST control); with HSF1, 1.21 fold enrichment (6-mer frequency, TF over GST control); with SPIC, 1.22 fold enrichment (6-mer frequency, TF over GST control); with ELF4, 1.16 fold enrichment (6-mer frequency, TF over GST control); with ELK4, 1.18 fold enrichment (6-mer frequency, TF over GST control). In addition, the binding signal in the assay with ETV2 was 1.38 fold enrichment (6-mer frequency, TF over GST control); with ELF3, 1.04 fold enrichment (6-mer frequency, TF over GST control); with CRX, 1.46 fold enrichment (6-mer frequency, TF over GST control); with ETV1, 1.22 fold enrichment (6-mer frequency, TF over GST control); in the assay with ERF, 1.08 fold enrichment (6-mer frequency, TF over GST control); with ETV3L, 1.09 fold enrichment (6-mer frequency, TF over GST control). The binding signal with ETS2 was 1.18 fold enrichment (6-mer frequency, TF over GST control); in the assay with SPDEF it was 1.16 fold enrichment (6-mer frequency, TF over GST control); with ETV7 it was 1.07 fold enrichment (6-mer frequency, TF over GST control); in the assay with ELF5 it was 1.14 fold enrichment (6-mer frequency, TF over GST control); in the assay with ETV3, 1.16 fold enrichment (6-mer frequency, TF over GST control); with ETV6, 1.22 fold enrichment (6-mer frequency, TF over GST control).

Values taken from article PMC7862700, “An all-to-all approach to the identification of sequence-specific readers for epigenetic DNA modifications on cytosine”.
